Reference: PubChem BioAssay (NCATS)
Records with an inconclusive call do not appear. The source made the active and inactive calls. Calls come from the whole dose curve; as a rule, active = well fitted curve in the direction sought with a large enough effect; inconclusive = small, poorly fitted or top-dose-only effect, or another doubt; inactive = no such curve, though single readings can be large; an effect the other way counts as inactive or inconclusive.

Experiments:
[1] = qHTS of pediatric cancer cell lines to identify multiple opportunities for drug repurposing: Primary screen for DAOY cells (AID 1347090); note: series mostly up to about 46 µM; nearly all actives have a fitted effect of over 55% in size
Method in brief: (§1)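 Eight- or eleven-point concentration series, 48 h treatment at 37 degrees C in growth media; readout CellTiter-Glo luminescence. Potency and efficacy were taken from the concentration-response curves.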

[2] = qHTS of pediatric cancer cell lines to identify multiple opportunities for drug repurposing: Primary screen for SJ-GBM2 cells (AID 1347091)
Method in brief: as §1

[3] = qHTS of pediatric cancer cell lines to identify multiple opportunities for drug repurposing: Primary screen for A673 cells (AID 1347092); note: nearly all actives have a fitted effect of over 45% in size; note: potency is the fitted concentration of half-maximal effect
Method in brief: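 Luminescence from CellTiter-Glo, taken after 15 min at room temperature, served as the proxy for metabolically active cells following 48 h treatment. Both potency and efficacy were taken from curves fitted to the titration data.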

[4] = qHTS of pediatric cancer cell lines to identify multiple opportunities for drug repurposing: Primary screen for BT-37 cells (AID 1347094); note: series mostly up to about 57 µM
Method in brief: (§2)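 Cells plated at 500-1,000/well in growth medium, compounds added after 5 h. MIPE tested at 11 points (from 0.78 nM), NPC at 8 points (from 0.59 nM). CellTiter-Glo luminescence after 48 h; concentration-response curves from primary screen.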

[5] = qHTS of pediatric cancer cell lines to identify multiple opportunities for drug repurposing: Primary screen for NB-EBc1 cells (AID 1347095); note: potency is the fitted concentration of half-maximal effect
Method in brief: as §2

[6] = qHTS of pediatric cancer cell lines to identify multiple opportunities for drug repurposing: Primary screen for U-2 OS cells (AID 1347096); note: nearly all actives have a fitted effect of over 50% in size
Method in brief: (§3)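 Cells (500-1,000/well) in growth media were settled 5 h at 37 degrees C, then given compounds for 48 h. Viability was read as CellTiter-Glo luminescence. Primary runs used MIPE at 11 points (0.78 nM-46 µM) and NPC at 8 points (0.59 nM-46 µM); follow-ups used 11 points.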

[7] = qHTS of pediatric cancer cell lines to identify multiple opportunities for drug repurposing: Primary screen for Saos-2 cells (AID 1347097); note: nearly all actives have a fitted effect of over 40% in size
Method in brief: as §2

[8] = qHTS of pediatric cancer cell lines to identify multiple opportunities for drug repurposing: Primary screen for SK-N-SH cells (AID 1347098);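 note: DMSO served as neutral control and bortezomib at 2.3 µM as positive control; nearly all actives have a fitted effect of over 65% in size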
Method in brief: (§4)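 Cells (500-1,000/well) rested 5 h, then received compounds for 48 h; metabolically active cells were measured by CellTiter-Glo luminescence. Final concentrations spanned up to 46 µM (MIPE, 11-point) or 0.59 nM-46 µM (NPC, 8-point) in primary screens, 11-point in follow-ups.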

[9] = qHTS of pediatric cancer cell lines to identify multiple opportunities for drug repurposing: Primary screen for NB1643 cells (AID 1347099); note: nearly all actives have a fitted effect of over 50% in size
Method in brief: as §2

[10] = qHTS of pediatric cancer cell lines to identify multiple opportunities for drug repurposing: Primary screen for LAN-5 cells (AID 1347100)
Method in brief: as §3

[11] = qHTS of pediatric cancer cell lines to identify multiple opportunities for drug repurposing: Primary screen for Rh18 cells (AID 1347102); note: nearly all actives have a fitted effect of over 65% in size
Method in brief: as §3

[12] = qHTS of pediatric cancer cell lines to identify multiple opportunities for drug repurposing: Primary screen for RD cells (AID 1347104); note: nearly all actives have a fitted effect of over 55% in size
Method in brief: as §2

[13] = qHTS of pediatric cancer cell lines to identify multiple opportunities for drug repurposing: Primary screen for MG 63 (6-TG R) cells (AID 1347105); note: nearly all actives have a fitted effect of over 50% in size
Method in brief: as §2

[14] = qHTS of pediatric cancer cell lines to identify multiple opportunities for drug repurposing: Primary screen for Rh30 cells (AID 1347107); note: series mostly up to about 46 µM; nearly all actives have a fitted effect of over 75% in size
Method in brief: as §3

[15] = qHTS of pediatric cancer cell lines to identify multiple opportunities for drug repurposing: Primary screen for Rh41 cells (AID 1347108);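 note: series mostly up to about 46 µM; luminescence drop marks cytotoxic hits; nearly all actives have a fitted effect of over 70% in size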
Method in brief: as §2

[16] = qHTS of pediatric cancer cell lines to identify multiple opportunities for drug repurposing: Primary screen for BT-12 cells (AID 1347101); note: nearly all actives have a fitted effect of over 25% in size
Method in brief: as §4

[17] = qHTS of pediatric cancer cell lines to identify multiple opportunities for drug repurposing: Primary screen for OHS-50 cells (AID 1347103); note: nearly all actives have a fitted effect of over 40% in size
Method in brief: as §4

[18] = qHTS of pediatric cancer cell lines to identify multiple opportunities for drug repurposing: Primary screen for control Hh wild type fibroblast cells (AID 1347106);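 note: series mostly up to about 46 µM; a drop in luminescence marks cytotoxicity and a rise apparent proliferation; nearly all actives have a fitted effect of over 55% in size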
Method in brief: as §3

[19] = qHTS of pediatric cancer cell lines to identify multiple opportunities for drug repurposing: Primary screen for SK-N-MC cells (AID 1347093); note: potency is the fitted concentration of half-maximal effect
Method in brief: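 Metabolically active cells were quantified by ATP-dependent luminescence (CellTiter-Glo, 15 min at room temperature) following 48 h treatment. Cells had been plated at 500-1,000 per well and settled for 5 h beforehand.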

Measured: Potency

Cc1nc2n(c(=O)c1CCN1CCC(C(=O)c3ccc(F)cc3)CC1)CCS2
not listed: [16] | [17] | [18] | [19]
inactive: all other assays above

C[C@H]1NCc2cc(-c3ccc4c(=O)c(C(=O)O)cn(C5CC5)c4c3OC(F)F)ccc21
not listed: [19]
inactive: all other assays above

CCOc1ccc(NS(=O)(=O)c2ccc(N)cc2)nn1
not listed: [10] | [19]
inactive: all other assays above

CC(C)C(C)(C)C(C)(C)C(C)(C)S
not listed: [11] | [18] | [19]
inactive: all other assays above

CN1CCCN=C1/C=C/c1cccs1
not listed: [19]
inactive: all other assays above

Cc1cccc(C)c1NC(=O)c1cc(S(N)(=O)=O)c(Cl)cc1O
not listed: [19]
inactive: all other assays above

Cc1cc(O)c2c(O)c3c(O)cccc3cc2c1
not listed: [19]
inactive: all other assays above

CC(=O)N(CC(=O)N(C)C)c1ccccc1
not listed: [5] | [7] | [13] | [15]
inactive: all other assays above

O=C(COCCOCCOCC(=O)Nc1c(I)cc(I)c(C(=O)O)c1I)Nc1c(I)cc(I)c(C(=O)O)c1I
not listed: [11] | [13] | [14] | [17] | [19]
inactive: all other assays above

CC(=O)OCC[N+](C)(C)C
not listed: [19]
inactive: all other assays above

NCC(=O)O
not listed: [13] | [19]
inactive: all other assays above

CCOC(=O)c1cc(=O)c2c(OCC(COc3cccc4oc(C(=O)OCC)cc(=O)c34)OC(=O)[C@@H](N)CCCCN)cccc2o1
not listed: [19]
inactive: all other assays above

CC(=O)Nc1ccn(C2COC(COC(=O)c3ccccc3)O2)c(=O)n1 (configuration not stated)
inactive: [1] | [2] | [6] | [7] | [11] | [12] | [18] | [14] | [15]
active: [3] 1330 nM | [19] 750 nM | [5] 2370 nM

O=C(O)Cc1ccc(OCCNC[C@H](O)c2ccccc2)cc1
not listed: [15] | [19]
inactive: all other assays above

O=C(O)/C=C(\CC(=O)O)C(=O)O
not listed: [4] | [10] | [11]
inactive: all other assays above
